# Results published in PubChem BioAssay (EPA / NIEHS).
# Records with an inconclusive call do not appear. The source made the active and inactive calls. The calls were made as follows: active = hit-call score of the fitted dose curve at least 0.9, where 1 is the maximum; inconclusive = response in the unintended direction; inactive = score below 0.9.
# Read-out: sulfotransferase (SULT2A), SULT2A1 (gene 6822)
# Assay: CLD_SULT2A_6hr: CellzDirect (CLD) Gene Expression Assay for sulfotransferase (SULT2A) at 6 hours (AID 2283669);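 also: hits raise transcript level above the DMSO vehicle baseline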
# Protocol: CLD_6hr is a cell-based, multiplexed-readout assay that uses hepatocyte, a human liver primary cell, with measurements taken at 6 hours after chemical dosing in a 96-well plate.CLD_SULT2A_6hr is one of 16 assay component(s) measured or calculated from the CLD_6hr assay. It is designed to make measurements of mRNA induction, a form of inducible reporter, as detected with chemiluminescence signals by Quantitative Nuclease Protection Assay (qNPA) technology.Data from the assay component CLD_SULT2A_6hr was analyzed at the endpoint, CLD_SULT2A_6hr, in the positive analysis fitting direction relative to DMSO as the negative control and baseline of activity. Using a type of inducible reporter, gain-of-signal activity can be used to understand changes in the reporter gene as they relate to the gene SULT2A1. Furthermore, this assay endpoint can be referred to as a primary readout. To generalize the intended target to other relatable targets, this assay endpoint is annotated to the transferase intended target family, where subfamily is sulfotransferase.
# Human hepatocyte cultures were treated daily for two consecutive days with fresh dosing solutions containing appropriate concentrations of the 320 ToxCast chemicals (chemical identities were blinded to CellzDirect and other ToxCast collaborators), vehicle control (0.2% DMSO), and positive control inducers as summarized in Table 1. Due to the large number of treatment groups and chemicals examined, the ToxCast chemicals were divided into two groups (spanning two independent cultures of hepatocytes from separate donor preparations (Hu778: ToxCast plates 1 and 2; Hu776: ToxCast plates 3 and 4). Each preparation of human hepatocyte cultures was treated with respective vehicle control, medium only control, set of six positive controls/reference chemicals for the five hepatic receptor pathways, and a subset of eight of the ToxCast chemicals (indoxacarb, pyrithiobac-sodium, norflurazon, cyhalofop-butyl, methomyl, thiram, acetochlor, and propiconazole). These replicate data, coupled with internal replicates designed within the blinded ToxCast chemical library, provided additional data to evaluate interindividual differences between hepatocyte preparations and their potential impact on chemical profiles.Cell morphology and integrity were evaluated using phase-contrast microscopy as an indicator of hepatocyte cell health (Tyson & Green, 1987). Cultures for each treatment group (i.e., media, vehicle [0.2% DMSO], positive control inducers [multiple concentrations], and the ToxCast chemicals [multiple concentrations]) were observed and cell morphology was assessed relative to vehicle control cultures at each harvest time point (0, 6, 24, or 48 h). […] Images were evaluated at the conclusion of the study to assess changes in cell integrity and account for the effects of chemical exposure on uncharacteristic changes in concentration-dependent gene expression profiles. The results from these determinations of apparent cytotoxicity were annotated (yes/no) alongside the corresponding qNPA data for reference.At the conclusion of each treatment period, hepatocyte cultures (96-well) were washed with 1 volume of HBSS, lysed by addition of 25 ul ArrayPlate lysis buffer (HTG, Tucson, AZ), and 70 ul/well of Denaturation Oil, denatured by incubation at 95C for 10 min, and frozen at approximately -70C until analysis by nuclease protection assay (qNPA) (Roberts et al., 2007). For qNPA analysis, cell lysates were thawed at 50C for approximately 30 min, qNPA probes were added, and samples were incubated at 95C for 10 min to begin the detection process by denaturing the target RNA, dissociating the duplexes and secondary structure hybridization. At the conclusion of the hybridization period, S1 nuclease reagent was added to each sample to digest all nonprotected nucleotides at 50C for 60-90 min. […]
SMILES,outcome,AC50
CC(C)N(C(=O)SCC(Cl)=C(Cl)Cl)C(C)C,inactive,
CNC(=O)ON=C(C)SC,inactive,
CCC(=NOC/C=C/Cl)C1=C(O)CC(C2CCOCC2)CC1=O (stereo not given),inactive,
CCCCSP(=O)(SCCCC)SCCCC,inactive,
CSC1=N[C@@](C)(c2ccccc2)C(=O)N1Nc1ccccc1,inactive,
CNc1cnn(-c2cccc(C(F)(F)F)c2)c(=O)c1Cl,inactive,
Nc1nc(N)nc(NC2CC2)n1,inactive,
C#CC(C)(C)NC(=O)c1cc(Cl)cc(Cl)c1,inactive,
CN1COCN(Cc2cnc(Cl)s2)C1=N[N+](=O)[O-],inactive,
CCCCN(CC)c1c([N+](=O)[O-])cc(C(F)(F)F)cc1[N+](=O)[O-],inactive,
CCCSP(=O)(OCC)SCCC,inactive,
C=C(C)[C@H]1Cc2c(ccc3c2O[C@@H]2COc4cc(OC)c(OC)cc4[C@@H]2C3=O)O1,inactive,
CCOP(=S)(Oc1cnc(C(C)(C)C)nc1)OC(C)C (stereo not given),,10.8 µM (active)
CNC(=O)ON=C(SC)C(=O)N(C)C,inactive,
CC(C)[C@H](C(=O)O[C@H](C#N)c1cccc(Oc2ccccc2)c1)c1ccc(Cl)cc1,inactive,
CCOP(=S)(OCC)Oc1ccc([N+](=O)[O-])cc1,inactive,
CC(COc1ccc(Oc2ccccc2)cc1)Oc1ccccn1 (stereo not given),inactive,
CNC(=O)Oc1cccc2c1OC(C)(C)O2,inactive,
CCOP(=S)(OCC)Oc1cc(C)nc(C(C)C)n1,inactive,
CSc1nc(NC(C)C)nc(NC(C)C)n1,inactive,

SMILES,outcome,AC50
COP(=O)(OC)SCn1c(=O)oc2cc(Cl)cnc21,inactive,
CC1=NNC(=O)N(/N=C/c2cccnc2)C1,inactive,
COc1cccc(C(=O)NN(C(=O)c2cc(C)cc(C)c2)C(C)(C)C)c1C,inactive,
CN(C)NC(=O)CCC(=O)O,inactive,
CCOC(=O)COc1cc(-c2nn(C)c(OC(F)F)c2Cl)c(F)cc1Cl,inactive,
CON=C(C(=O)OC)c1ccccc1CON=C(C)c1cccc(C(F)(F)F)c1,inactive,
C#CCC1=C(C)C(OC(=O)C2C(C=C(C)C)C2(C)C)CC1=O (stereo not given),inactive,
CCCSP(=O)(OCC)Oc1ccc(Br)cc1Cl (stereo not given),inactive,
CC(=NC#N)N(C)Cc1ccc(Cl)nc1,inactive,
CCC(CC)Nc1c([N+](=O)[O-])cc(C)c(C)c1[N+](=O)[O-],inactive,
CSc1nnc(C(C)(C)C)c(=O)n1N,inactive,
N#CSCSC#N,inactive,
FC(F)C(F)(F)OCC(Cn1cncn1)c1ccc(Cl)cc1Cl (stereo not given),inactive,
CC(C)=CC1C(C(=O)OCN2C(=O)C3=C(CCCC3)C2=O)C1(C)C (stereo not given),inactive,
O=C(O)c1cc(Oc2ccc(C(F)(F)F)cc2Cl)ccc1[N+](=O)[O-],,0.00442 µM (active)
CCOP(=S)(OCC)Oc1ccc2c(C)c(Cl)c(=O)oc2c1,inactive,
CCOP(=O)(OCC)Oc1cc(C)nc(C(C)C)n1,inactive,
CCc1cccc(CC)c1N(COC)C(=O)CCl,inactive,
CCc1cccc(C)c1N(C(=O)CCl)C(C)COC (stereo not given),inactive,
COP(=O)(OC)OC(Br)C(Cl)(Cl)Br (stereo not given),inactive,
